Each compound was assayed against Glucose transporter (Leishmania mexicana) (UniProt O61059) (assay: ST_JUDE_LEISH: Cytotoxicity at 2uM final concentration against transgenic Leishmania Mexicana promastigotes LmGT2 that are glucose transport deficient and complemented with the L. Mexicana glucose transporter 2. Activity is measured by DNA content using SYBR green in vitro).
Format: functional

Compound	inhibition [%]
Cc1ccc(NC(=O)Nc2ccccc2)cc1-c1ccc(C(=O)Nc2ccncc2)cc1	9
CCCn1c(Sc2ccc(C#N)c([N+](=O)[O-])c2)nnc1-c1ccc(N(C)C)cc1	3.14
COc1ccccc1Cc1nc2ccccc2nc1SCC(=O)Nc1cccc(C(F)(F)F)c1	1.7
CCCCNC(=O)[C@@H](NC(=O)c1ccc(O)c(-c2ccc(Cl)c(Cl)c2)c1)C(C)C	3.47
CCCNCc1ccc(-c2ccc(CN(CCOC)C(=O)CCCOCc3ccccc3)cc2)nc1	0.45
CC(C)COc1ccc(Cl)cc1Cc1ccc(-c2nc3ccc(C(F)(F)F)cc3[nH]2)o1	2.13
CC1(CCc2ccccc2)N=C(N)N=C(N)C1c1ccc(Cl)c(Cl)c1 (stereo not given)	8.62
O=C(NC(Nc1ccc([N+](=O)[O-])cc1)C(Cl)(Cl)Cl)c1ccc(Cl)cc1 (stereo not given)	-2.78
N#Cc1ccc(N[C@@H](CC2CCCCC2)C(=O)Nc2ccc(-c3ccccc3)cc2)c2ccccc12	3.75
CN(Cc1cccc(O)c1)C1CCN(c2cc(NC(=O)c3cccc(F)c3)ccn2)CC1	1.33
CC(C)c1ccc(NC(=O)c2ccc(C(=O)NC3CCN(Cc4ccccc4)CC3)cc2)cc1	-1.3
O=C(Nc1ccccc1)Nc1cccc(-c2nn3c(OCCN4CCCC4)cccc3c2-c2ccncc2)c1	6.34
Cc1onc(-c2ccccc2)c1-c1nc(NCCC(c2ccccc2)c2ccccc2)no1	6.9
O=C(CN1CCC(NCc2cnc(-c3ccc(Cl)cc3)[nH]2)CC1)N1CCc2ccccc21	0.77
O=C(Nc1ccccc1)Nc1cccc(-c2nn3c(OCC4CCCCN4)cccc3c2-c2ccncc2)c1 (stereo not given)	1.3
COc1cc(Cc2cnc(N)nc2N)ccc1OCc1ccc(-c2ccccc2C#N)cc1	-0.89
CC(C)(C)c1ccc(CNC(=O)/C=C/c2ccc(CNC3CCNCC3)cc2)cc1	-1.84
CCCCCCCCNc1c2ccc(Cl)cc2nc2ccc(OC)cc12	5.8
CCC(C)(C)NC(=O)C(c1cccc(OC)c1)N(C(=O)CNC(=O)c1cccs1)c1ccc2c(c1)OCCO2 (stereo not given)	6.92
CN1CCN(C(C(=O)NCc2cc(Cl)cc(Cl)c2)c2ccc(Nc3cccc(C(F)(F)F)c3)cc2)CC1 (stereo not given)	-2.02

Compound	inhibition [%]
CCC/C=C/c1c(CNCCCNc2cc(=O)c3ccccc3[nH]2)sc(CC)c1Br	0.32
CCCCC(NCC)c1ccc(OCCOc2ccc(C(CCCC)NCC)cc2)cc1 (stereo not given)	106
N#Cc1cccc(NC(=O)Nc2ccc3c(c2)CCN(C2CCC2)CC3)c1	4.94
O=C(Nc1ccc2oc(-c3ccc(Cl)cc3Cl)nc2c1)c1ccc([N+](=O)[O-])o1	11
COc1ccc(C2SCC(=O)N2CCc2ccc(OC)c(OC)c2)cc1 (stereo not given)	2.36
CCOc1ccccc1CON1C(N)=NC(N)=NC1(C)C	7.54
CC(C)NC(=N)NN=Cc1ccc(Cl)c(Cl)c1	0.07
Cc1ccc(C(C)C)c(Oc2ccc3nc(N)nc(N)c3c2)c1	5.01
COc1ccc(CN2CCCC(Nc3ccc(F)c(F)c3)C2)c(O)c1 (stereo not given)	3.1
COc1ccc(CNCCc2cccs2)cc1-c1ccc(OC)c(S(=O)(=O)NCCN2CCCC2)c1	3.49
COc1cc(F)c2nccc([C@@H](O)CN3CCC(NC(=O)OCc4ccccc4)C(F)C3)c2c1 (stereo not given in full)	3.75
C=C[C@]1(C)C[C@@H](OC(=O)c2cncn(COC)c2=O)[C@]2(C)[C@H](C)CC[C@]3(CCC(=O)[C@H]32)[C@@H](C)[C@@H]1O	0.15
COc1cc(Cc2c(C)nc3nc(N)nc(N)c3c2C)c(Br)c(OC)c1OC	4.73
O=C1OC2(CN1CC1CCN(Cc3ccc(O)c(Cl)c3)CC1)c1ccccc1-c1ccccc12	3.94
Nc1ccc(-c2cnc3[nH]cc(-c4ccc(C(=O)O)cc4)c3c2)cn1	1.27
O=C(/C=C/c1ccc(F)cc1)NC1CCC(CCN2CCc3ccc(-n4cccn4)cc3CC2)CC1 (stereo not given)	7.81
CC(=O)c1c(Cc2ccccc2Cl)c[nH]c1C	-1.32
CCSc1nc2sc3c(c2c(=O)n1-c1ccccc1)CCN(C)C3	-0.96
CC(Oc1ccc(Cl)cc1)C(=O)Nc1cc(C(F)(F)F)ccc1-n1cncn1 (stereo not given)	3.88
COc1ccc(-c2ncnc(C(F)(F)F)c2-c2ccc(Cl)cc2)c(O)c1	2.96

Source: ChEMBL document CHEMBL3433997, “St. Jude Leishmania screening dataset” (2016)
